Measured values from PubChem BioAssay (NCI).
About 83,000 compounds went through this panel and 20% of them were active in at least one assay; those are over-represented in the sample as a whole.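 Interpretation: 100, growth as untreated; towards 0, rising growth inhibition; 0, no net growth; 0 to -100, cell death. Compounds scoring below 10 were considered active.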 Values without a mark were called inactive. Active and inactive are the calls of the source.

What was measured:
Test in all cases: NCI-60 one-dose screen, 48 h (100 = growth as untreated, 0 = no growth, -100 = all killed)
Conditions in all cases: 10 µM unless noted
[1] = test system: DU-145 prostate
[2] = test system: K-562 leukemia
[3] = test system: MALME-3M melanoma
[4] = test system: MDA-MB-231 breast
[5] = test system: RXF 393 renal
[6] = test system: SF-268 CNS
[7] = test system: SF-295 CNS
[8] = test system: SF-539 CNS
[9] = test system: UACC-257 melanoma
[10] = test system: M14 melanoma

Row | Compound | growth [1] | growth [2] | growth [3] | growth [4] | growth [5] | growth [6] | growth [7] | growth [8] | growth [9] | growth [10]
1 | CCCCCCCCCCCCCCCCOC(=O)c1c(C)[nH]c(/C=C2\N=C(c3ccc[nH]3)C=C2OC)c1C | 49.3% | 38.3% | 68.4% | 46.6% | 32% | 69.6% | 68.7% | 63.6% | 86.1% | -17.1% (active)
2 | COc1cc2c3c(c1O)-c1ccccc1[C@@H]1OC(=O)N(CC2)[C@H]31 | 120% | 112% | 103% | 93.1% | 97.6% | 104% | 103% | 108% | 95.6% | 103%
3 | Cc1nc2sc(C(=O)Nc3ccccc3)c(N)c2cc1C(=O)/C=C/c1ccccc1 | 1.91% (active) | 12% | 50.1% | -9.1% (active) | -74.8% (active) | 0.182% (active) | 18.1% | -27% (active) | 54.2% | 11.1%
4 | O=C(O)C1CN(c2cccc(Cl)c2)N(c2cccc(Cl)c2)C1=O (stereo not given) | 96.2% | 101% | 70.8% | 85.1% | 94.9% | 81.7% | 95.6% | 100% | 99.3% | 87.8%
5 | Cn1cc(C(=O)c2nc(-c3c[nH]c4ccc(Br)cc34)no2)c2cc(Br)ccc21 | 3.08% (active) | 37.7% | 43.7% | 45.9% | 96.4% | 55.9% | 88.4% | 88.7% | 109% | 47%
6 | Cn1cc(-c2csc(-c3cn(C)c4ccc(Br)cc34)n2)c2cnccc21 | -88.6% (active) | -67% (active) | -91.3% (active) | -84.7% (active) | -87.2% (active) | -73.8% (active) | -78.2% (active) | -93.1% (active) | -23.2% (active) | -80.4% (active)
7 | Cc1nc2ccccc2c(/C=C/c2ccc(C(F)(F)F)cc2)c1C(=O)/C=C/c1ccccc1 | -43.6% (active) | 4.16% (active) | -65.2% (active) | -39.9% (active) | -82.9% (active) | 33.4% | -45.3% (active) | -83.6% (active) | -25.5% (active) | -25.9% (active)
8 | Cc1ccc(/C=C(\C#N)C(=O)Nc2ncc(Cc3cc(Cl)ccc3Cl)s2)o1 | 60% | 24.6% | 54.3% | 76.4% | 38.3% | 44.2% | 5.34% (active) | 16.9% | 35.3% | 69.4%
9 | O=C(OC[C@@H]1CO1)c1cccc2c(=O)c3ccccc3[nH]c12 | -20.8% (active) | 4.46% (active) | -89.9% (active) | -28.1% (active) | -56.9% (active) | -31.3% (active) | -8.88% (active) | -38.6% (active) | -30.8% (active) | -65.8% (active)
10 | O=c1ccc2nc(C(F)(F)F)nn(-c3ccccc3)c-2c1 | 40.5% | -35.1% (active) | -41.7% (active) | 61% | -20.5% (active) | 77.4% | 91.9% | 92.8% | 35.6% | 62.1%
11 | CCOC(=O)c1c(NC(=O)CSc2n[nH]c3nc4ccccc4n23)sc(CC)c1C | 112% | 117% | 138% | 90.3% | 96.1% | 108% | 91% | 111% | 113% | 116%
12 | NC(=O)c1ccc(NC(=O)c2oc3ccccc3c2-c2cnn(-c3ccccc3)c2)cc1 | 7.15% [50 µM] (active) | 46% [50 µM] | -7.76% [50 µM] (active) | -68% [50 µM] (active) | -29.1% [50 µM] (active) | 27.4% [50 µM] | 15.6% [50 µM] | -21.7% [50 µM] (active) | 47.3% [50 µM] | -0.698% [50 µM] (active)
13 | Cc1cccc(N2CCN(C(=S)c3ccc4c(c3)OCO4)CC2)c1 | 11% | 14% | 21.8% | 45.3% | -15.1% (active) | 47.2% | 2.38% (active) | -26.9% (active) | 32.5% | -4.87% (active)
